Source: PubChem (several laboratories)
In the library only some 1.9% were active in any assay of this set; here they are far more common.
S1P2 blocker – blocks the human S1P2 receptor; inhibition, % at 5 µM; 0.21% of 97,000 active; O95136; cell-based S1P2 antagonist assay, inhibition at 5 uM; in the data active = inhibition above about 45%;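 also: CRE beta-lactamase reporter cells expressing human S1P2 stimulated with S1P; 0% = agonist at EC80 alone and 100% = agonist plus reference antagonist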
SDO1 yeast rescue – compounds rescuing growth of sdo1-depleted yeast, bone marrow failure model. S. cerevisiae sdo1-depleted JHY4D growth rescue, OD600 30 h; active compounds read high; pdr5 snq2 efflux-pump mutant strain. z-score at 10 µM. 0.21% of 140,000 active;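 active = z-score above 3 at both the 24 hr and the 30 hr optical density reads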;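 also: z-score against mean and SD of all compound wells on the same plate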
GALR2 ag – GALR2 (human) receptor agonism. O43603. GALR2-expressing cells, agonist activation read-out. activation, % (concentration not given with the values). 0.48% of 140,000 active. AID 803; in the data active = activation above about 5%, passing the limit was not always enough;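 also: 0% = vehicle buffer wells and 100% = reference agonist at full effect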
Target sequence (O43603 whole entry, looked up): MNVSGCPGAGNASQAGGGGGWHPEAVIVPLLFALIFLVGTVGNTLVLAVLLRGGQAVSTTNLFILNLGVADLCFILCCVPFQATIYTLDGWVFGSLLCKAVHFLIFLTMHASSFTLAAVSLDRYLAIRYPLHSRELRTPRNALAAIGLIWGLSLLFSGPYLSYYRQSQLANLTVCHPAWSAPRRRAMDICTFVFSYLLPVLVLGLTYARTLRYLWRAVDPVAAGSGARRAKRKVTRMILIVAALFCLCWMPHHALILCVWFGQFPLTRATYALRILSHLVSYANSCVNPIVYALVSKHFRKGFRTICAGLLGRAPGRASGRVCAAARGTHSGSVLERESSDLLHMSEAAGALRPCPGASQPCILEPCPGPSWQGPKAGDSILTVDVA
S1P2 ag – activates the human S1P2 receptor; O95136; S1P2-expressing cell line, agonist reporter read-out; activation, % at 4.5 µM; 0.46% of 97,000 active; in the data active = activation above about 16%;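 also: 0% = vehicle low control and 100% = maximal reference agonist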
FAK blocker – blocks human focal adhesion kinase activity; 0.84% of 97,000 active; AID 727; Q05397; inhibition, %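 (tested at 7 µM)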; biochemical FAK kinase activity assay; in the data active = inhibition above about 19%;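 also: 0% = DMSO and 100% = reference compound high control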
GALR2 blocker – antagonists of human galanin receptor 2 (GALR2); O43603; GALR2-expressing cells, antagonist mode; inhibition, % at 4 µM; 0.39% of 140,000 active;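 also: cells stimulated with galanin 1-16 at roughly its EC80; 0% = agonist challenge control and 100% = basal control without agonist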
GALR2 blk conf – GALR2 (human) antagonism confirmed. shares compounds with GALR2 blocker. GALR2-expressing cells, antagonist mode, inhibition. inhibition, % at 4 µM. 60% of 480 active;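 also: cells stimulated with galanin at about its EC80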
BLA inhib ctr – counter-screen for GALR2 antagonists: beta-lactamase reporter inhibitors; 36% of 480 active; inhibition, % at 4.2 µM; CHO NFAT-BLA reporter, beta-lactamase FRET, thapsigargin-stimulated; shares compounds with GALR2 blocker;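 active = inhibition above the mean inhibition across tested compounds plus 3 SD, cut at about 27% in these data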;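 also: 0% = 500 nM thapsigargin stimulated wells and 100% = unstimulated BSA only wells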
* hit, by the source's call; . = no result shown. Rule as the data show it, unless noted: active = inhibition above about 27%; inactive = the rest.

SMILES | S1P2 blocker | SDO1 yeast rescue | GALR2 ag | S1P2 ag | FAK blocker | GALR2 blocker | GALR2 blk conf | BLA inhib ctr
O=C(c1ccccc1)c1ccc2nc(-c3ccc(NC(=O)c4ccccc4F)cc3)[nH]c2c1 | 31 | 1.3 | 4 | -8 | 1 | 39* | 31* | 10
O=C(c1ccco1)N1CCN(C(=O)c2cc(-c3ccccn3)nc3ccccc23)CC1 | 15 | 1.3 | -2 | -4 | -3 | -1 | . | .
Cc1nc2scc(-c3ccc(Cl)cc3)c2c(=O)o1 | -49 | -0.53 | 0 | -2 | 1 | -15 | . | .
COc1ccccc1C(=O)NN=C1CCN(Cc2ccccc2)CC1 | . | 1.9 | -1 | . | . | 5 | . | .
COc1ccc(-c2noc(CCC(=O)Nc3ccc4c(c3)OCCO4)n2)cc1 | -1 | -0.17 | -5 | -5 | -1 | 28* | 7 | 10
CCCOc1ccccc1NC(=O)c1ccc(N)cc1 | -1 | -1.7 | 1 | -3 | 3 | -8 | . | .
NC(=O)c1ccccc1NC(=O)Nc1cccc(Cl)c1Cl | . | 0.2 | -2 | . | . | 53* | 69* | 33*
O=C(NCc1cccnc1)/C(=C\c1ccc(-c2ccc(Br)cc2)o1)S(=O)(=O)c1ccccc1 | . | -1.9 | 0 | . | . | 37* | 41* | 27*
COc1ccc(NC(=O)/C(Cl)=C(/Cl)S(=O)(=O)Cc2ccc(C)cc2)cn1 | 90* | -2.7 | 0 | -11 | -1 | 78* | 93* | 95*
OCc1nc2ccccc2n1C/C=C/c1ccccc1 | -26 | 0.77 | 0 | -6 | 1 | -7 | . | .
CCOC(=O)C(=CNc1ccc(NC2=NCC(C)S2)cc1)C(=O)OCC (stereo not given) | . | -0.37 | 2 | . | . | 33* | 45* | 37*
COc1ccc(CNC(=O)Cc2nn(C)c(=O)c3ccccc23)cc1 | 21 | -0.29 | -1 | -2 | 0 | 36* | 23 | 5
Cc1c(NC(=O)C2C3C=CC(C3)C2C(=O)O)c(=O)n(-c2ccccc2)n1C (stereo not given) | -3 | 0.77 | -2 | -1 | 0 | -11 | . | .
Cc1nc([N+](=O)[O-])c(Sc2nc3ccccc3n2C)n1Cc1ccccc1 | . | -0.77 | 0 | . | . | 31* | 23 | 6
Cc1ccsc1/C=C1\Oc2cc(OCC(=O)c3ccccc3)ccc2C1=O | . | -0.18 | 1 | . | . | -4 | . | .
CCOC(=O)c1ccc(N2C(=O)CC(N3CCC(O)(c4ccc(Br)cc4)CC3)C2=O)cc1 (stereo not given) | 46* | -0.47 | 5 | -8 | 1 | 30* | 40* | 3
NC(=O)CSCc1nc2ccccc2s1 | -16 | 0.05 | -3 | -4 | 0 | 31* | 5 | 2
c1ccc(C2COC(c3cccs3)=N2)cc1 (stereo not given) | 11 | -0.14 | -1 | -7 | -3 | -2 | . | .
CCOc1cc(/C=N/NC(=O)C(=O)NCCCOC(C)C)cc(Br)c1O | . | 1.1 | 1 | . | . | 2 | . | .
O=C(CSc1nncs1)N1c2ccccc2Sc2ccccc21 | . | -1.2 | -1 | . | . | 29* | 20 | 2
COc1ccc(Cl)cc1NC(=O)C1CCCN(S(=O)(=O)c2cccc3nonc23)C1 (stereo not given) | 6 | -0.49 | -1 | -9 | 3 | 31* | 22 | 7
COCCn1c(N)c(S(=O)(=O)c2cccs2)c2nc3ccccc3nc21 | -13 | 0.71 | 2 | -8 | 1 | 7 | . | .
CC(=O)Nc1ccc2nc(-c3cccnc3)[nH]c2c1 | . | 0.45 | -1 | . | . | -6 | . | .
CC(=O)Nc1ccc(Nc2cc(C)nc3c(-c4ccccc4)cnn23)cc1 | . | -2 | 0 | . | . | -2 | . | .
CC(C)CCSc1nc2c(c(=O)[nH]c(=O)n2C)n1CCCc1ccccc1 | -11 | -1.7 | -3 | -2 | -5 | 2 | . | .
Cc1ccc(S(=O)(=O)NCc2ccncc2)cc1 | 37 | 0.08 | -1 | 0 | -1 | 31* | 39* | 5
CC1CN(C(=O)C2(C)CC2(Br)Br)CC(C)O1 (stereo not given) | . | 0.11 | -1 | . | . | -4 | . | .
O=C(c1ccccc1)N(Cc1ccc2c(c1)OCO2)Cc1nc2ccccc2c(=O)[nH]1 | 12 | -0.39 | 0 | -5 | -3 | -2 | . | .
O=C(C#Cc1ccccc1)c1cccc([N+](=O)[O-])c1 | 67* | -2.9 | 1 | -12 | -1 | 34* | 72* | 75*
